# Values joined by “and” are separate entries in the source; they are usually repeats but may differ in a detail not shown here. Equal values may be shown once. Compounds without any hit were thinned out: in the full panel of roughly 79,000, 15% have a hit. Unmarked numbers belong to inactive results. Active and inactive are the calls of the source. Rule as the data show it: active = growth inhibition above about 70%; inactive = the rest.
# Key:
# [1] = NCI Yeast Anticancer Drug Screen. Data for the rad50 strain (AID 155);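 also: 0% = growth of vehicle-only cultures of the same strain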; conditions: S. cerevisiae rad50 strain growth inhibition, hits give high values; at 50.0 µM unless noted
# Procedure, shortened: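 Vehicle-treated cultures provide the reference for the growth inhibition reported for compound-exposed, repair-deficient yeast.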
# [2] = NCI Yeast Anticancer Drug Screen. Data for the mec2-1 strain (AID 157); conditions: S. cerevisiae mec2-1 strain, hits give high values; at 50.0 µM unless noted
# Procedure, shortened: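 Compounds were applied to mec2-1 yeast cells. Their growth was then compared with that of vehicle-treated cultures to give growth inhibition.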
# [3] = NCI Yeast Anticancer Drug Screen. Data for the sgs1 mgt1 strain (AID 161);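 also: 0% = growth of cultures given vehicle only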; conditions: S. cerevisiae sgs1 mgt1 strain, hits give high values; at 50.0 µM unless noted
# Procedure, shortened: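 Percent growth inhibition was derived by comparing compound-exposed mutant yeast with vehicle-exposed cultures. The strain carries alterations in DNA damage repair.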
# [4] = NCI Yeast Anticancer Drug Screen. Data for the cln2 rad14 strain (AID 165);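 also: 0% = growth equal to vehicle treated cultures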; conditions: S. cerevisiae cln2 rad14 strain, hits give high values; at 50.0 µM unless noted
# Procedure, shortened: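 Strain: cln2 rad14 yeast, altered in cell cycle control and DNA damage repair. Read-out: growth inhibition vs vehicle.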
# [5] = NCI Yeast Anticancer Drug Screen. Data for the bub3 strain (AID 167); conditions: S. cerevisiae bub3 mutant strain, hits give high values; at 50.0 µM unless noted
# Procedure, shortened: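 Mutant yeast screening strain plus compound; vehicle-treated cultures serve as the 0% inhibition reference.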
# [6] = NCI Yeast Anticancer Drug Screen. Data for the mlh1 rad18 strain (AID 175); conditions: S. cerevisiae mlh1 rad18 strain growth inhibition, hits give high values; at 50.0 µM unless noted
# Procedure, shortened: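 A repair-deficient yeast strain is exposed to test compound, and growth is scored relative to vehicle-treated controls.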
Compound,growth inhibition [1],growth inhibition [2],growth inhibition [3],growth inhibition [4],growth inhibition [5],growth inhibition [6]
CCOC(=O)c1c[nH]c2c(Cl)c(Cl)ccc2c1=O,-4.65%,-19.1%,-1.1%,12.9%,9.25%,-6.95%
CSCCSC,10.2%,4.6%,-0.1%,13.4%,3.4%,3.65%
COc1cc([N+](=O)[O-])c(S(=O)(=O)O)cc1NS(=O)(=O)c1ccc(C)cc1,7.8%,16.6%,22%,3.95%,1.4%,10.2%
Cc1nc(-c2cccnc2)sc1C(=O)CC(=O)C(=O)Nc1cccc(NC(=O)C(=O)CC(=O)c2sc(-c3cccnc3)nc2C)n1,20.2%,-0.75%,-21.6%,0.1%,-12.9%,6.85%
CC(C)CCCC(C)C1CCC2C3CC(C(=O)O)C(C)(CCC(=O)O)C3CCC12C (stereo unspecified),44%,36%,43.9%,30%,4%,41.7%
CCOC(=O)c1cc(C)ncc1N,9.85%,7.4%,-7.1%,13.2%,-0.95%,3.3%
Cc1ccc(NC(=O)C2CCCCC2)cc1,5.85%,3.3%,-6.6%,10.6%,-6.25%,-1.6%
COc1cc(C2c3cc4c(c(OC)c3CC3COC(=O)[C@@H]32)OCO4)cc(OC)c1O (stereo partly specified),85.9% (active),86.2% (active),80.5% (active),76.3% (active),82.8% (active),87.7% (active)
CC(C)(C)C(=O)/C(=C/C(=O)O)C(C)(C)C,-0.1%,10.7%,1.25%,7.6%,-0.9%,-0.95%
COc1ccc(CCNC(=O)[C@H]2CCCC[C@@H]2CCO)cc1OC,15.5%,10.6%,-46.9%,3.25%,-42.8%,-9%
c1ccc2c(c1)OC1OC2Oc2ccccc21,-25.8% and -10.4%,-39.1% and -3.85%,-26.3% and 7.8%,1.6% and -6.05%,-57.5% and 8.1%,-28.9% and 11.8%
CCN1CCC(O)C1 (stereo unspecified),18.6%,-0.1%,19.2%,14.2%,26%,30.9%
Cc1ccc2sccc(=O)c2c1,1.05%,-2.1%,-8.95%,-12.8%,-5.95%,7.6%
O=C(O)Cn1c(=O)[nH]c(=O)c2[nH]cnc21,4.6%,-26.4%,-0.3%,13.8%,-9.2%,-12%
Cc1ccc(C(N)=O)cc1N=NN(C)C,-25.8%,-39.4%,-56.9%,1.55%,-16.6%,-24.4%
O=C1CCCC2CCCC(=O)N12,-1.35%,-0.85%,-0.4%,8.9%,1%,-9.7%
CCOC(=O)c1cnc2c(cnn2CC)c1N1CCCCC1,-13.9%,28.2%,18.9%,-36.9%,36.6%,23.4%
S=c1[nH]nc2scnn12,-2.85%,3.55%,4.25%,-45.5%,7.4%,-9.3%
CC(C(=O)O)N1C(=O)CNC1=O (stereo unspecified),-1.85%,-4.05%,1.15%,-37.6%,1.25%,-12.8%
Cc1[nH]n(-c2ccc(Cl)cc2)c(=O)c1N=Nc1cccc(C(F)(F)F)c1,21.8%,2.05%,2.1%,7.45%,-2.05%,2%
Cc1ccc(NC(=O)N(C)C)c(C)c1,-36.7%,-37%,-4.9%,12%,16.4%,-9.75%

Compound,growth inhibition [1],growth inhibition [2],growth inhibition [3],growth inhibition [4],growth inhibition [5],growth inhibition [6]
Cc1ccc(S(=O)(=O)NNC(=O)CCn2[nH]c(=O)c(Cl)c(Cl)c2=O)cc1,-16.9%,-9.65%,-8.1%,-38.1%,-0.3%,-12.1%
Cc1cccc[n+]1C,3.45%,4.35%,0.05%,-19.2%,22.9%,4.05%
CC1CN(S(=O)(=O)c2ccccc2)CCN1S(=O)(=O)c1ccccc1 (stereo unspecified),-9.65%,-4.3%,-8.35%,-8.45%,1.5%,-0.55%
C[Si](C)(C)Cn1cccc1,-7.5%,8.9%,5%,-37.6%,-1.15%,-8.85%
COc1ccc(-c2nc(Sc3c([N+](=O)[O-])ncn3C)n[nH]2)cc1,-1.25%,5.75%,3.7%,25.7%,12.5%,-6.6%
Cc1nnc(N)nc1C,33%,9.5%,-10.1%,-0.8%,-1.3%,13.6%
CCOC(=O)c1ccc(N)nc1,-3.75%,-3.3%,5.35%,-13%,7.95%,18.6%
C/C(=N/NC(N)=S)c1ccc([N+](=O)[O-])cc1,75.7% (active),-8.8%,-8.6%,-64.7%,-12.4%,-2.3%
O=S(=O)(O)C(I)S(=O)(=O)O,-19.1%,-2.65%,-19.4%,-18.2%,-10.8%,-20%
NCCS(=O)(=O)O,1.8%,8.7%,7.7%,19.8%,-5.6%,-6.95%
COc1cc(O)c(C(C)=O)c(O)c1,9.55%,16.2%,9.5%,16.8%,29.2%,18.5%
CN(C)c1ccc(/[N+]([O-])=N/N2C(=O)c3ccccc3C2=O)cc1,-25.1%,-24.4%,-20.9%,-52%,-22.9%,-25.5%
CCOc1cc(/C=N/NC(=O)c2ccccc2NC(=O)c2ccccc2Cl)ccc1O,11.3%,-1.9%,-7.05%,-1.8%,3.05%,-9.3%
CN1C(=O)N(C)C2(O)c3ccccc3C(=O)C12O (stereo unspecified),14.6%,2.9%,18.9%,15%,19.8%,38.9%
O=c1[nH][nH]c(=O)c2c([N+](=O)[O-])cccc12,-17.6%,-8.6%,-3.8%,-37.5%,0.35%,-0.35%
CCCCCC=C(C(=O)OCC)C(=O)OCC,22.9%,-1.7%,-4.15%,12.3%,-30.4%,11.1%
CCOC(OCC)C1(C)CC=CCC1 (stereo unspecified),20.4%,11.3%,5.05%,-3.4%,3.15%,6.4%
C/C(=C\CNc1ncnc2c1ncn2CCC#N)CO,-17%,13.2%,-33.2%,1.5%,14.8%,-15.9%
CC[N+]1(CN2CCCCC2)CCCCC1,18.5%,-2.8%,4%,-7.4%,-22.6%,37.6%
Cc1cc(C)c(CC(=O)c2ccccc2)c(C)c1,0%,-9.5%,-1.9%,-32%,0.95%,-5%

# Source: PubChem BioAssay (NCI)
